Laboratory results: PubChem BioAssay AID2188 (Vanderbilt High Throughput Screening Facility, 2009)
Results with a measured potency or affinity are listed apart.

Molecular target: Metabotropic glutamate receptor 2 (Rattus norvegicus) (UniProt P31421)
Experiment: rat mGluR2 glutamate potency shift by compounds, selectivity assay for mGluR4 modulator project, cell-based (AID 2188)
Settings: mGluR2 cells, thallium flux, glutamate CRC + 10 uM compound; glutamate EC50 fold-shift by compound; at 10 µM; stronger effect = higher value

Sequence of Metabotropic glutamate receptor 2 (Rattus norvegicus) (P31421 whole entry, looked up): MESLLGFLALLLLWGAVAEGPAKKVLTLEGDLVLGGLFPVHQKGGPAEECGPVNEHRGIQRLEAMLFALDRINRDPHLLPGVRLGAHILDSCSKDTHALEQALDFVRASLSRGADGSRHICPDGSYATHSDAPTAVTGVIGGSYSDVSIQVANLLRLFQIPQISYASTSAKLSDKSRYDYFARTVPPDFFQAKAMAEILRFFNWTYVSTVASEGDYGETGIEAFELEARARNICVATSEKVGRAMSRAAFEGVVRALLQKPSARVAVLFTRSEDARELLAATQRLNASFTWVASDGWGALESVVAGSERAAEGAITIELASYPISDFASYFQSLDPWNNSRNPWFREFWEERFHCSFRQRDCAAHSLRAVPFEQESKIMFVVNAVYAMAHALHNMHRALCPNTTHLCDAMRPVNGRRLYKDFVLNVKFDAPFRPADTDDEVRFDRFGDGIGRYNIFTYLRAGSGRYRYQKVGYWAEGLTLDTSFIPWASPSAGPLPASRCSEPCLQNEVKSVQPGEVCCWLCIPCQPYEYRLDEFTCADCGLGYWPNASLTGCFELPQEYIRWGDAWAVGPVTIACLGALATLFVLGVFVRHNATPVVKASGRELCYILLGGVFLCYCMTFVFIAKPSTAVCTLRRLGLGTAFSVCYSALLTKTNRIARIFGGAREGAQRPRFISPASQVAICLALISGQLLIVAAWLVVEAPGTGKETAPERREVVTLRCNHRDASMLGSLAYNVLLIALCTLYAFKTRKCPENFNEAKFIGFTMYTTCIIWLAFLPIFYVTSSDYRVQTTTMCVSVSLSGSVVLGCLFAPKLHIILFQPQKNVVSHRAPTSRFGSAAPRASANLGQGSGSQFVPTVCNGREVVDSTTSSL

Structure (SMILES) | fold shift
O=C(Nc1cccc(Cl)c1)c1ccccn1 | 1.87
O=C(Nc1ccc(N2C(=O)C3[C@H]4C=C[C@H](C4)[C@H]3C2=O)c(Cl)c1)c1ccccn1 (some centres not stated) | 1.05
